This is one part of a sample in which hits are shown more often than they occur.
Dicer inh – human Dicer pre-microRNA cleavage inhibition | cat-ELCCA pre-miR-21 Dicer processing, chemiluminescence; stronger effect = higher value | z-score at 25 µM | hit rate 6% among 47,000 | AID 1347074; in the data active = z-score above about 3, passing the limit was not always enough;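 also: plate controls were vehicle for no effect and no enzyme for full effect; higher signal means more uncleaved substrate so more Dicer inhibition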
Starred values were filed as active, the others as inactive.

SMILES	Dicer inh
COc1ccccc1NC(=O)Nc1c(SC)nsc1SC	-0.75
Clc1ccc(CSc2nnc(SCc3ccc(Cl)cc3)s2)cc1	0.51
CCCCc1ccc(-n2nc3ccc(N)cc3n2)cc1	-1
CN(C)c1ccc2c3c(cccc13)C(=O)N(c1ccccc1)C2=O	3.4*
COc1ccc(O)c(C2=NN3C(C2)c2ccccc2OC3c2cc(OC)ccc2OC)c1 (centres undefined)	1.7
COC(=O)c1ccc(COc2ccc3oc(C)c(C(=O)OC)c3c2)cc1	0.12
Nc1ccc(S(=O)(=O)NCc2ccco2)cc1	1.1
Cc1ccccc1NC1=NS(=O)(=O)c2ccccc21	-2.4
Cc1ccc(C2Oc3ccccc3C3CC(c4ccncc4)=NN32)cc1 (centres undefined)	-0.49
CC1(C)CC(=O)C2=C(C1)N1C(=C(C#N)C2c2cccs2)N=C(N)c2ccccc21 (centres undefined)	-1.3
c1ccc(CN2CN(c3nccs3)CN(c3nccs3)C2)cc1	2.4
Cc1ccc(CSc2nc(C)cc(=O)[nH]2)cc1	-1.6
COc1ccccc1-c1noc(CSc2nc(N)cc(=O)[nH]2)n1	2
C=CCN1C(=O)C(O)(CC(=O)c2ccc(OC)cc2OC)c2cc(Br)ccc21 (centres undefined)	-0.27
Cc1cc(C)n(-c2ccc(Sc3ccc(Cl)cc3)nn2)n1	-2
COc1cc(-c2ccc(=O)[nH]n2)ccc1OC(F)F	0.07
O=C(O)c1ccccc1C(=O)c1ccc(F)cc1	3.1*
Cc1ccc(Nc2nnns2)c(C)c1	-0.17
CC(C)(C)C(=O)NC(=S)Nc1cc(C(F)(F)F)cc(C(F)(F)F)c1	0.72
O=C1C(=O)N(Cc2ccccc2)c2ccccc21	-0.23
Cc1cccc(Nc2ncncc2C#N)c1C	3.7*
O=C(Nc1ccc(Cl)cc1)N1N=C2c3ccccc3CCC2C1c1cccs1 (centres undefined)	-0.38
O=C(Nc1ccc2[nH]ncc2c1)C1CCC1	-0.03
CC1=C(C(=O)OC(C)C)C(c2cccnc2)C2=C(CC(c3ccc(Cl)cc3)CC2=O)N1 (centres undefined)	1.7
Cc1csc(C(=O)O/N=C(\N)c2ccc(Cl)cc2)c1Cl	-0.67
SMILES	Dicer inh
O=C(c1cccc(F)c1)N1CCN(C(=O)c2cc3n(n2)C(C(F)(F)F)CC(c2ccco2)N3)CC1 (centres undefined)	1.1
O=C(NNC(=O)C(F)(F)Sc1ccccc1)c1ccsc1	-0.09
COc1cc([N+](=O)[O-])c(OC)cc1SCC(=O)NNS(=O)(=O)c1cc(Cl)c(Cl)cc1Cl	-0.58
COc1ccc(S(=O)(=O)Nc2ccc3oc4c(c3c2)CCCC4)cc1	1.4
CCOC(=O)/C(C#N)=C/NN(C)c1ccccc1[N+](=O)[O-]	-0.25
COc1ccc(OC)c(C2C(C#N)=C3N=C(N)c4ccccc4N3C3=C2C(=O)CC(C)(C)C3)c1 (centres undefined)	4.8*
CCC(C)NC(=O)c1cnn2c1NC(c1ccc(Br)cc1)CC2C(F)(F)F (centres undefined)	1.1
Cc1cc(Cl)ccc1Nc1nnc(-c2ccccc2Cl)s1	-1.5
N#Cc1cccc(CS(=O)(=O)c2cccs2)c1	7.3
Cc1ccc(-c2nnc3c4ccccc4c(C)nn23)cc1S(=O)(=O)N1CCN(c2ccccc2)CC1	2.5
CC(C)(C)c1ccc(NC(=O)NC2CCCc3ccccc32)cc1 (centres undefined)	1.4
Cc1nnsc1C(=O)Nc1cc(-c2ccccc2)nn1C	-1.2
C=CCN(CC=C)Cc1c(C)[nH]c2ccc(OCC)cc2c1=O	0.47
CCn1c(-c2cccs2)n[nH]c1=S	1.6
CNc1ncnc(Oc2ccc(OC)cc2)c1[N+](=O)[O-]	0.47
N#CC(C(=O)c1ccccc1)=C1SCCCS1	1.7
Cc1ccc(CN2C(=O)c3oc4ccc(Br)cc4c(=O)c3C2c2ccc(O)cc2)cc1 (centres undefined)	0.63
Cc1ccc2oc(=O)n(CCC(=O)O)c2c1	2.6
CC(=O)OC[C@H]1OC(OC(C)(C)C)[C@H](OC(C)=O)[C@@H](OC(C)=O)[C@@H]1OC(C)=O (some centres undefined)	-0.16
CCCOc1ccc(-c2cn3ccccc3n2)cc1	3.9*
Cc1ccc(SCc2cc(=O)[nH]c(Nc3nc(C)c4cccc(C)c4n3)n2)cc1	1.8
O=C1CC(Nc2ccc(N3CCOCC3)cc2)C(=O)N1c1ccccc1F (centres undefined)	2.8
Cc1cc(-c2nnc(SCC(=O)c3ccc4c(c3)OCCO4)o2)no1	-1.3
COc1ccc(Nc2nc(-c3c(C)nc4ccccn34)cs2)cc1	3.6*
Cc1cc(C)nc(SCC(=O)N2c3ccccc3CCc3ccccc32)n1	1.6
SMILES	Dicer inh
CC1=C(C(=O)Nc2ccccn2)C(c2ccc(Br)cc2)C2=C(CC(C)(C)CC2=O)N1 (centres undefined)	4.1*
CCOC(=O)C1(C)C=C(Nc2ccc(OC)cc2)C(=O)N1c1ccc(OC)cc1 (centres undefined)	0.34
CN(C)c1ccc(/C=C/c2noc(-c3ccccc3O)n2)cc1	5.8*
O=C(O)CS(=O)(=O)/C=C/c1ccccc1	19*
COc1ccc(Oc2coc3cc(OC(=O)CCc4ccccc4)ccc3c2=O)cc1	0.63
COc1ccc(CCN2C(=O)CSC2c2ccc3c(c2)OCO3)cc1OC (centres undefined)	-0.66
CC(C)(CC(=O)O)CC(=O)Nc1ccc2c(c1)OCCCO2	-0.21
COc1ccc(-n2c(-c3cc(-c4ccccc4)sc3N)n[nH]c2=S)cc1	5.4*
CCn1cc(C(=O)O)c(=O)c2cc(F)c(N3CCN(C)CC3)cc21	3
CC(C)(C)c1cc(C(=O)NN)n(Cc2ccccc2)n1	0.16
C=CCn1c(SCC(=O)NN)nnc1-c1ccccc1	0.79
CCOC(=O)c1c(NC(=O)Oc2ccccc2)sc2c1CCC2	-0.88
Cn1c(=O)c2c(nc(NCCCO)n2Cc2ccc(Cl)cc2)n(C)c1=O	3.6*
CCOC(=O)c1c(NC(=O)CN2CCc3ccccc32)sc2c1CCN(C(=O)OCC)C2	-0.43
O=C(O)CCC(=O)c1ccc2c(c1)OCCCO2	1.2
Cc1occc1C(=O)C(C#N)=C1SCCCCS1	-0.89
N/C(=N\S(=O)(=O)c1cc(C(F)(F)F)cc(C(F)(F)F)c1)N1CCSCC1	5.5*
CCSc1nc2ccccc2n1CC(N)=O	6.7*
Cc1cc2n(n1)C(c1ccc3c(c1)OCO3)Nc1c(C)cccc1-2 (centres undefined)	3.1*
CSc1sc(NC(=O)Nc2cccc(C(F)(F)F)c2)cc1S(=O)(=O)C(C)C	3.3*
Cc1ccnc(NC(c2ccccc2C)c2ccc3cccnc3c2O)c1 (centres undefined)	2.1
O=C(ON(Cc1ccc(Cl)cc1)Cc1ccc(Cl)cc1)c1ccc(Cl)cc1Cl	2.5
COc1cccc(C(=O)NCCN2CCN(c3ccc(Cl)cc3)CC2)c1	3.9*
O=C(Cn1c2ccccc2n2nc(-c3ccco3)nc12)c1cccs1	-0.24
CC1CCc2oc3ccc(NS(=O)(=O)c4cccc5cccnc45)cc3c2C1 (centres undefined)	-0.24
SMILES	Dicer inh
Cc1ccc(NC(=S)N2CCc3ccccc3C2)c(C)c1	-0.1
O=S(=O)(Nc1ccc(Br)cc1)c1ccccc1	1.8
O=C(Nc1ccc(Cl)cc1)c1nn2c(c1Cl)NC(c1ccco1)CC2C(F)(F)F (centres undefined)	3.8*
COc1ccc(C2C(C#N)=C3N=C(N)c4ccccc4N3C3=C2C(=O)CC(C)(C)C3)c(OC)c1 (centres undefined)	3
COc1ccccc1NC(=O)Nc1nc(-c2ccc(F)c(F)c2)cs1	-3.1
COc1ccc(/C=C2\N=C(c3ccccc3)OC2=O)c(OC)c1	-1.5
CCOC(=O)C(NC(=O)c1cccc(C)c1)(Nc1cc(C)on1)C(F)(F)F (centres undefined)	-0.9
Cn1nccc1NC(=O)c1ccc(Cl)c(Cl)c1	-0.33
CO/N=C1\CCCc2c(C(=O)N/N=C/c3cccs3)sc(SC)c21	0.51
O=C(O)c1cccc(S(=O)(=O)Nc2ccc3oc(=O)sc3c2)c1	-0.91
CNC(=O)NC(=O)CSc1nc(-c2ccc(Cl)cc2)cn1-c1ccccc1	-0.33
CC(=O)n1cc(/C=C2/N=C(c3ccccc3)OC2=O)c2ccccc21	3*

Bioassay records deposited in PubChem BioAssay by Center for Chemical Genomics, University of Michigan.
